These results are taken from PubChem BioAssay (EPA / NIEHS).

Records with an inconclusive call do not appear. Calls of active or inactive are those of the source. Rule for the calls: active = hit-call score of the fitted dose curve at least 0.9, where 1 is the maximum; inconclusive = response in the unintended direction; inactive = score below 0.9.

AR (gene 367), sequence (P10275 whole entry, looked up): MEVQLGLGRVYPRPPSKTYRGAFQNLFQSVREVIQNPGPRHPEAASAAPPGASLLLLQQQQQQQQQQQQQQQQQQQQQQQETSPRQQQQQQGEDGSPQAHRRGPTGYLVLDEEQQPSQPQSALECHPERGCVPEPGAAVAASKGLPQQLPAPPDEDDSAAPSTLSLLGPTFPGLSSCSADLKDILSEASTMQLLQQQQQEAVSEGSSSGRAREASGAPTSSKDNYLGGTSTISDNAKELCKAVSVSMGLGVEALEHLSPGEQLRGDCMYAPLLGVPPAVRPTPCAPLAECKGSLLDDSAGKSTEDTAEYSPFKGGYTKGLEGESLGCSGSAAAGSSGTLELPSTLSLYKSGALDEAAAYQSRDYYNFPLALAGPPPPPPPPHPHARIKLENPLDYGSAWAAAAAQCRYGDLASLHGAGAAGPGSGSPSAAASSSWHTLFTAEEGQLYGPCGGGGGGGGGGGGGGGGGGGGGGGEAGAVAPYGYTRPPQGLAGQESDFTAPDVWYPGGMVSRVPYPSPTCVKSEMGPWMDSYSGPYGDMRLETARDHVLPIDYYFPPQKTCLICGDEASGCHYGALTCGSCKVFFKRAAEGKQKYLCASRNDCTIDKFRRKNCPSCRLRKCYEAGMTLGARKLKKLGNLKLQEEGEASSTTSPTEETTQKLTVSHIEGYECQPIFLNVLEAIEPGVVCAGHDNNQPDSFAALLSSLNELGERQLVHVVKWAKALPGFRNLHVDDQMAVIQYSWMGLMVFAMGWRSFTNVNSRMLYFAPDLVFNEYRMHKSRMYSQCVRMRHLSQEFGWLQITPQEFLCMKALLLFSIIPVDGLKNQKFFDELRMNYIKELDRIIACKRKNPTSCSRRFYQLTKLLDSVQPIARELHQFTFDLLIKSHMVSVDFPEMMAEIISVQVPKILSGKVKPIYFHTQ

System in one assay: not listed separately
In words: ACEA_ER_AUC_viability: ACEA Biosciences xCELLigence Real-Time Cell Analysis on Estrogen Receptor Agonism for Viability (AID 2283782).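 Note: continuous compound exposure with impedance area under curve over 80 h; hit means loss of impedance signal meaning reduced cell growth or viability.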 Summed up:
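T-47D human breast cells in phenol red-free RPMI1640 with 10% charcoal-stripped FBS were dosed with an 8-point 1:4 dilution series from 100 uM top final concentration, in duplicate. Impedance-based growth was followed for 80 h; AUC analysed versus DMSO.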
Take `CC1COc2ccccc2N1C(=O)C(Cl)Cl` (stereo not drawn): the AC50 was 4.69 µM (active).
In the case of `O=C(O)CCSCCC(=O)O`, the molecule was called inactive.
As for `CCCCCCCCCCCCCOS(=O)(=O)O`, the half-maximal activity concentration (AC50) is 73.8 µM (active).
Take `O=C(O)c1cccc([N+](=O)[O-])c1`: the molecule was called inactive.
As for `CN(C)CCCN`, the result was inactive.
Turning to `CC(=O)C(=O)O`, the AC50 is 78 µM (active).
With `Cc1ccc(C(C)C)cc1O`, the result was inactive.
The same measure, in the same setting: next, `OCc1cccnc1`: “inactive”.
`CCCCO`: the AC50 was 35.2 µM (active).
On to `NCCCN1CCOCC1`, for which the result was inactive.
With `C=CC(C)(CCC=C(C)C)OC=O` (stereo not drawn), the call was inactive.
Still for that read-out and setting: then `COc1ccc(O)cc1`, with “inactive”.
Consider `CCCCCCCCCCCCCCCC(=O)OC[C@H](O)[C@H]1OC(=O)C(O)=C1O`, for which the AC50 was 39.2 µM (active).
On to `CO[Si](CCCn1c(=O)n(CCC[Si](OC)(OC)OC)c(=O)n(CCC[Si](OC)(OC)OC)c1=O)(OC)OC`, for which the AC50 is 21.7 µM (active).
Still for that read-out and setting: then `BrC1CCC(Br)C(Br)CCC(Br)C(Br)CCC1Br` (stereo not drawn), with 8.63 µM (active).
With `OC1C(O)C(O)C(O)C(O)C1O` (stereo not drawn), the result was inactive.
As to `COc1cc(C=O)ccc1OC(=O)C(C)C`, the outcome was inactive.
Same read-out and setting: then `O=C1CCCCCCCCCCCCCCO1`, with “inactive”; and `CCC(=O)/C=C/C1C(C)=CCCC1(C)C` (stereo not drawn), with “inactive”.
Consider `O=C=NC1CCC(CC2CCC(N=C=O)CC2)CC1` (stereo not drawn), for which the AC50 was 28.5 µM (active).
In the case of `c1ccc2[nH]ccc2c1`, the molecule was classed as inactive.
For `CCC/C=C/C=O`, the outcome was inactive.
On the same count and under the same terms, next, `CCCC(=O)c1cc(O)c(O)cc1O`: “inactive”; `CCCOCC(C)O` (stereo not drawn): “inactive”.
The same measure, in the same setting: then `CC(C)[C@H]1CC[C@@H](C)CC1=O`, with “inactive”.
Consider `CCC(=O)OCCC(C)CCC=C(C)C` (stereo not drawn), for which the AC50 is 78.6 µM (active).
Regarding `c1ccc(CCCc2ccccn2)cc1`, the result was inactive.
Same read-out and setting: then `CC(C)(C)NC(N)=O`, with “inactive”.
Consider `O=Nc1ccc(Nc2ccccc2)cc1`, for which the AC50 is 11.1 µM (active).
Turning to `C[Si](O[Si](C)(C)C)O[Si](C)(C)C`, the call was inactive.
The same measure, in the same setting: then `O=C[C@@H](O)[C@H](O)[C@H](O)CO`, with “inactive”.

The next assay has as its target AR (gene 367) (UniProt P10275). In words: ACEA_AR_agonist_80hr: ACEA Biosciences xCELLigence Real-Time Cell Analysis on Androgen Receptor Agonism for Proliferation (AID 2283783).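 Note: hits increase impedance growth signal above DMSO baseline.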 Summed up: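 22Rv1 human prostate cancer cells were seeded after preconditioning in assay medium and monitored overnight, then dosed in an eight-point 1:4 dilution series from 100 uM (≤0.5% DMSO). Impedance-based growth was read at 80 h, gain-of-signal versus DMSO.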
As to `CCCCCCCCCCCCCOS(=O)(=O)O`, the molecule was classed as inactive.
`O=c1cc(-c2ccccc2)oc2cc(O)cc(O)c12`: the concentration at half-maximal activity (AC50) was 0.0729 µM (active).
With `CCCOCC(C)O` (stereo not drawn), the call was inactive.
Still for that read-out and setting: next, `O=Nc1ccc(Nc2ccccc2)cc1`: “inactive”; `C[Si](O[Si](C)(C)C)O[Si](C)(C)C`: “inactive”.

The next assay has as its target AR (gene 367) (UniProt P10275). Nature of the assay: ACEA_AR_antagonist_80hr: ACEA Biosciences xCELLigence Real-Time Cell Analysis on Androgen Receptor Antagonism for Proliferation (AID 2283787).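 Note: hits lower the impedance growth signal relative to DMSO.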 A digest of the protocol:
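Impedance readout (RT-CES), 80 h post-dose; loss-of-signal vs DMSO baseline. 22Rv1 cells in assay medium. Compounds: 8-pt 1:4 series, max 100 uM final, up to 0.5% DMSO; n = 2.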
With `CCN(CC)c1ccc(C(=C2C=CC(=[N+](CC)CC)C=C2)c2ccc(S(=O)(=O)O)cc2S(=O)(=O)[O-])cc1`, the molecule was classed as inactive.
For the molecule `NCCCN1CCOCC1`, the molecule was classed as inactive.
Still for that read-out and setting: next, `CCCCC[Si](OCC)(OCC)OCC`: “inactive”; `O=c1cc(-c2ccccc2)oc2cc(O)cc(O)c12`: “inactive”.
Turning to `COc1ccc(O)cc1`, the result was inactive.
Turning to `CCCCCCCCCCCCCCCC(=O)OC[C@H](O)[C@H]1OC(=O)C(O)=C1O`, the AC50 is 7.84 µM (active).
Consider `BrC1CCC(Br)C(Br)CCC(Br)C(Br)CCC1Br` (stereo not drawn), for which the result was inactive.
In the case of `c1ccc2[nH]ccc2c1`, the outcome was inactive.
In the case of `CCC/C=C/C=O`, the outcome was inactive.
Still for that read-out and setting: then `O=Nc1ccc(Nc2ccccc2)cc1`, with “inactive”; and `C[Si](O[Si](C)(C)C)O[Si](C)(C)C`, with “inactive”.
Turning to `O=C[C@@H](O)[C@H](O)[C@H](O)CO`, the molecule was called inactive.

As usually defined, the AC50 is the midpoint of the concentration-response curve, whichever way the signal moves.
